# Publication PMC7862700, “An all-to-all approach to the identification of sequence-specific readers for epigenetic DNA modifications on cytosine”
# Key:
# Assay in all cases: DAPPL (digital affinity profiling via proximity ligation, sequencing); 10 mM Tris-HCl pH 7.5, 50 mM NaCl, 1 mM DTT, 4% glycerol, room temperature, 30 min; GST-TFs on glutathione beads, 16-mer random dsDNA library, 0.1% formaldehyde crosslink after washing; high values mean tight binding
# [1] = target: T1, FLI1 (Homo sapiens, UniProt Q01543 1-452); settings: protein: recombinant; tags: N-terminal GST; dsDNA, one strand shown
# T1 sequence: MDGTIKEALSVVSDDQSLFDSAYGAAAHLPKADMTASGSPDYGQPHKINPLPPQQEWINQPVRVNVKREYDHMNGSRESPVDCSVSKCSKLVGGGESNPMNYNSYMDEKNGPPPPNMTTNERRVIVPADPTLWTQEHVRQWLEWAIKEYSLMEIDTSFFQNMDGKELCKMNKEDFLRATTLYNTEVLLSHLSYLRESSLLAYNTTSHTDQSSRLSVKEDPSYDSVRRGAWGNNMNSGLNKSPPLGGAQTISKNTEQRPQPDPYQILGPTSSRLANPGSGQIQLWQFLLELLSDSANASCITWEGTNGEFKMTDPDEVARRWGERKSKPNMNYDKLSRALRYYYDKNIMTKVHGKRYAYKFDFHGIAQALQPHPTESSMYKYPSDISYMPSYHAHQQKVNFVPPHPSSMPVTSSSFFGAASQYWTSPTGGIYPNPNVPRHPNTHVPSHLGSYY
# Summary of the method: (§1)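 Each value of binding signal is a hexamer's read frequency for a factor divided by the same hexamer's frequency in the tag-only sample. Barcoded, bead-captured GST fusions of human transcription factors made in yeast were pooled with that sample and incubated with 200 nmole of a random double-stranded 16-mer DNA library in Tris/NaCl/DTT/glycerol buffer at room temperature for 30 min. Washing, 0.1% formaldehyde crosslinking, proximity ligation, PCR and Illumina NextSeq500 sequencing followed.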
# [2] = target: T2, ELK1 (Homo sapiens, UniProt P19419 1-428); settings: protein: recombinant; tags: N-terminal GST; dsDNA, one strand shown
# T2 sequence: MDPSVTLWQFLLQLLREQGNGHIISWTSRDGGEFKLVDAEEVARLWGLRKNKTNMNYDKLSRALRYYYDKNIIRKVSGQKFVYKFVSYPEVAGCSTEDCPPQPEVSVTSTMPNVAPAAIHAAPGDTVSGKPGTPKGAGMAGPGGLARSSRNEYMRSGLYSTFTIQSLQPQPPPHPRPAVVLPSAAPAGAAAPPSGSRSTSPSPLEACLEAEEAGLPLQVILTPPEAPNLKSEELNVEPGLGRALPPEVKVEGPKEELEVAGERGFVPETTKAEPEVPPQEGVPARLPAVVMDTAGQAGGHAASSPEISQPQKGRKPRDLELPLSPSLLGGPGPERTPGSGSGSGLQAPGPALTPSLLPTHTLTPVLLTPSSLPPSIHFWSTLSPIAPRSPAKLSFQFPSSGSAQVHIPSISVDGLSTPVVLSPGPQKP
# Summary of the method: as §1
# [3] = target: T3, GABPA (Homo sapiens, UniProt Q06546 1-454); settings: protein: recombinant; tags: N-terminal GST; dsDNA, one strand shown
# T3 sequence: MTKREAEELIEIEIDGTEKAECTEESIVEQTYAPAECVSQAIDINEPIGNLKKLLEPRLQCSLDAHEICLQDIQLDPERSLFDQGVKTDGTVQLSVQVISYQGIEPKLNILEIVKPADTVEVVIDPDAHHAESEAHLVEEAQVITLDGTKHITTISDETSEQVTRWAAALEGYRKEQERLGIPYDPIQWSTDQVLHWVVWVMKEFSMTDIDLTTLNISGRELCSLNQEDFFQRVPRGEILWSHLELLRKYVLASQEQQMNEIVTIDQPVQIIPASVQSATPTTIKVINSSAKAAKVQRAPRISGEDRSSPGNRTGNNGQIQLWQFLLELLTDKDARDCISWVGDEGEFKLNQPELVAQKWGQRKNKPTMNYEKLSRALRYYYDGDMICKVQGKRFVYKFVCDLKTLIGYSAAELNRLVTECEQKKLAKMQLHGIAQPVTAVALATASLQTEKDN
# Summary of the method: as §1
# [4] = target: T4, ERG (Homo sapiens, UniProt P11308 1-479); settings: protein: recombinant; tags: N-terminal GST; dsDNA, one strand shown
# T4 sequence: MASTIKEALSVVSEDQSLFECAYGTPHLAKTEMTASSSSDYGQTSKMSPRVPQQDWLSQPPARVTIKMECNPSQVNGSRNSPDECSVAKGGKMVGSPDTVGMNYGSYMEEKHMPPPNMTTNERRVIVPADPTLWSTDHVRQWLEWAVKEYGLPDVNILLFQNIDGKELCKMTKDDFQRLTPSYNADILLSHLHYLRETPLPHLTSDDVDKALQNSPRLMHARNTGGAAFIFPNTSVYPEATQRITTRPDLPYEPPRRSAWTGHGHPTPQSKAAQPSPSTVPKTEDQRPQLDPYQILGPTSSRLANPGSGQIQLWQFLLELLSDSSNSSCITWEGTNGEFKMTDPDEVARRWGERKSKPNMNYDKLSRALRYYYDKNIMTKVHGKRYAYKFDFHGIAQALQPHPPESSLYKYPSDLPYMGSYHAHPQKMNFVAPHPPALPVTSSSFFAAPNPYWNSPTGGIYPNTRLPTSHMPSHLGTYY
# Summary of the method: as §1
# [5] = target: ELF1 (Homo sapiens, UniProt P32519 1-619); settings: protein: recombinant; tags: N-terminal GST; dsDNA, one strand shown
# Sequence of ELF1 (P32519 whole entry): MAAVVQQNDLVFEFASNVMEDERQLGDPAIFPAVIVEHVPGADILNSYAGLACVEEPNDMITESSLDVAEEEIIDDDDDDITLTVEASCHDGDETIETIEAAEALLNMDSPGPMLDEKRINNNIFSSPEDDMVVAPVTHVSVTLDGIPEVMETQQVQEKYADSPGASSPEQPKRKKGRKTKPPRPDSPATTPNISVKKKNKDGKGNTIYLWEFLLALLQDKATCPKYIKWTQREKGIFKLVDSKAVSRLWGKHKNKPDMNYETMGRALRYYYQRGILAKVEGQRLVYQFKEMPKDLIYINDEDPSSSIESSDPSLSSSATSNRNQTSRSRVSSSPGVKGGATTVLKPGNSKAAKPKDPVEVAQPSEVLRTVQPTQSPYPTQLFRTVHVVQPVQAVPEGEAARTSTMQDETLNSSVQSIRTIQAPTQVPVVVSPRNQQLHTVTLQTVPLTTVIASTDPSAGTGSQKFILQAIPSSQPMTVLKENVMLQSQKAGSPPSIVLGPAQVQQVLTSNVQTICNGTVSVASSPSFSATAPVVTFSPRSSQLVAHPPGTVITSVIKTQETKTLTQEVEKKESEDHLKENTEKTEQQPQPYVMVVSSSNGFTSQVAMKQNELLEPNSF
# Summary of the method: as §1
# [6] = target: T5, EHF (Homo sapiens, UniProt Q9NZC4 1-300); settings: protein: recombinant; tags: N-terminal GST; dsDNA, one strand shown
# T5 sequence: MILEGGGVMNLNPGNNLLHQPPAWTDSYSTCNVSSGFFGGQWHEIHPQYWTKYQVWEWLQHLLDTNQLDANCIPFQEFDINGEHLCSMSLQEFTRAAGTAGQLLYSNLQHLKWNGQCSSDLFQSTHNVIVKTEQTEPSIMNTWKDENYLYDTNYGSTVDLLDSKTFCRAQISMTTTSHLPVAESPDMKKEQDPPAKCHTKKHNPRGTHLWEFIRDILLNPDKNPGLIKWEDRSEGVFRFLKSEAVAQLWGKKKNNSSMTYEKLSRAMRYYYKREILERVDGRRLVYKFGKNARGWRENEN
# Summary of the method: as §1
# [7] = target: SPI1 (Homo sapiens, UniProt P17947 1-270); settings: protein: recombinant; tags: N-terminal GST; dsDNA, one strand shown
# Summary of the method: as §1
# [8] = target: SPIB (Homo sapiens, UniProt Q01892 1-262); settings: protein: recombinant; tags: N-terminal GST; dsDNA, one strand shown
# Sequence of SPIB (Q01892 whole entry): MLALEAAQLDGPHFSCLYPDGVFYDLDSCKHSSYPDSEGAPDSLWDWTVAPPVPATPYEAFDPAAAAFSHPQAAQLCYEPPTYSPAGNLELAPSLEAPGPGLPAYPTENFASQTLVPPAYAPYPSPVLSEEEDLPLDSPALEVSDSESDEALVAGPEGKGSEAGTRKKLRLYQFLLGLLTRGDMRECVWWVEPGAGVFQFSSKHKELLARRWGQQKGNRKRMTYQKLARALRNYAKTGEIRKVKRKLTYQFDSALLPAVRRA
# Summary of the method: as §1
# [9] = target: T6, ELK3 (Homo sapiens, UniProt P41970 1-407); settings: protein: recombinant; tags: N-terminal GST; dsDNA, one strand shown
# T6 sequence: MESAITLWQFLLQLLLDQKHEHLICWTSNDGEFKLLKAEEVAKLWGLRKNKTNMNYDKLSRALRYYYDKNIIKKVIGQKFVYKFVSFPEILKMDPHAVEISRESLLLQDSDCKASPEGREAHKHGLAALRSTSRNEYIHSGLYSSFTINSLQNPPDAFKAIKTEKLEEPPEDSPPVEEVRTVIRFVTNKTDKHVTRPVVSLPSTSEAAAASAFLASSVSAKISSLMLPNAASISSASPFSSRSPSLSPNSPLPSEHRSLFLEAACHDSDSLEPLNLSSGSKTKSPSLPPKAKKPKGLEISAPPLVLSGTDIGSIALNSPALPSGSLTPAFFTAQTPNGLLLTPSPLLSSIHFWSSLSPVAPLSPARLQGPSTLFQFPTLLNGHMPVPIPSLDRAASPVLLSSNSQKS
# Summary of the method: as §1
# [10] = target: T7, FEV (Homo sapiens, UniProt Q99581 1-238); settings: protein: recombinant; tags: N-terminal GST; dsDNA, one strand shown
# T7 sequence: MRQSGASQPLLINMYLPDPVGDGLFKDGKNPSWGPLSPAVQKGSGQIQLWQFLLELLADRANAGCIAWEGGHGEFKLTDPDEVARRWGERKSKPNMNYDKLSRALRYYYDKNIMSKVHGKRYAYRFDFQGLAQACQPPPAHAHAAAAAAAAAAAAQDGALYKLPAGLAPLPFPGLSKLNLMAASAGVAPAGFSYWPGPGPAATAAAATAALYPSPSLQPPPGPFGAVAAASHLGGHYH
# Summary of the method: as §1
# [11] = target: ETV5 (Homo sapiens, UniProt P41161 1-510); settings: protein: recombinant; tags: N-terminal GST; dsDNA, one strand shown
# Sequence of ETV5 (P41161 whole entry): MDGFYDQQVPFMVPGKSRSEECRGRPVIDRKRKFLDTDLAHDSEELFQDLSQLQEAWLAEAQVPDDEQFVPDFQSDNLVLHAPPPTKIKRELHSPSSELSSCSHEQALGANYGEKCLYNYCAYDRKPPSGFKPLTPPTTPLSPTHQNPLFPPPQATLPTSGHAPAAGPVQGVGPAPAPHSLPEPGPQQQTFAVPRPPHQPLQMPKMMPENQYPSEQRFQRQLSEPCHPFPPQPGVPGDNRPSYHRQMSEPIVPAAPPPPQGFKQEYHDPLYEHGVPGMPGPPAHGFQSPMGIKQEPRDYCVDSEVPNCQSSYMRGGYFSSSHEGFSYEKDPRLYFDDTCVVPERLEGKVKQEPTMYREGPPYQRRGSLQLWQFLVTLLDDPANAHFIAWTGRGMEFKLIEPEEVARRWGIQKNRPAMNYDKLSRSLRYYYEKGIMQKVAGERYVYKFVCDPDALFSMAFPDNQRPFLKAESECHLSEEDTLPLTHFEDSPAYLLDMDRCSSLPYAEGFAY
# Summary of the method: as §1
# [12] = target: HSF1 (Homo sapiens, UniProt Q00613 1-529); settings: protein: recombinant; tags: N-terminal GST; chain copies: 3; dsDNA, one strand shown
# Sequence of HSF1 (Q00613 whole entry): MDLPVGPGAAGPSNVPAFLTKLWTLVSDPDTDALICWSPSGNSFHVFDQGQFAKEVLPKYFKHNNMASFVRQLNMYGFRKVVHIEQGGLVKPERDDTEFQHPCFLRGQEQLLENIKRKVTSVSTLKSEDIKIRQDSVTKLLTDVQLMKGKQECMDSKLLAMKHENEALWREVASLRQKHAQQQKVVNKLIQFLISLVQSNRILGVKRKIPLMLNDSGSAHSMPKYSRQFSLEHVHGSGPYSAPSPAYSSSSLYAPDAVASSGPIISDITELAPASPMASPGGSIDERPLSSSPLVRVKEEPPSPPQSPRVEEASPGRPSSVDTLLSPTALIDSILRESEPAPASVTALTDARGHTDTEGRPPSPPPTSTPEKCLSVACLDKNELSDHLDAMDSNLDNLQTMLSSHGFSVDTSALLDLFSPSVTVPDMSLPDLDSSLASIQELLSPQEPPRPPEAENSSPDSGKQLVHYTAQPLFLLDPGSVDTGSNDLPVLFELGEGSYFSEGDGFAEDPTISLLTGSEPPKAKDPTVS
# Summary of the method: as §1
# [13] = target: T8, SPIC (Homo sapiens, UniProt Q8N5J4 1-248); settings: protein: recombinant; tags: N-terminal GST; dsDNA, one strand shown
# T8 sequence: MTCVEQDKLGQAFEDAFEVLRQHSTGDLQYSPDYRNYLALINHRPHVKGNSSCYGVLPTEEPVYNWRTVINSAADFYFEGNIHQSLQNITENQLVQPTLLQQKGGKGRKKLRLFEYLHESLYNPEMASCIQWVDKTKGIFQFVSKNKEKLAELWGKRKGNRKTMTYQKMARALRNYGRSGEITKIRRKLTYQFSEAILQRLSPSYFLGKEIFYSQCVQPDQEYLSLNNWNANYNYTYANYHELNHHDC
# Summary of the method: as §1
# [14] = target: ELF4 (Homo sapiens, UniProt Q99607 1-663); settings: protein: recombinant; tags: N-terminal GST; dsDNA, one strand shown
# Sequence of ELF4 (Q99607 whole entry): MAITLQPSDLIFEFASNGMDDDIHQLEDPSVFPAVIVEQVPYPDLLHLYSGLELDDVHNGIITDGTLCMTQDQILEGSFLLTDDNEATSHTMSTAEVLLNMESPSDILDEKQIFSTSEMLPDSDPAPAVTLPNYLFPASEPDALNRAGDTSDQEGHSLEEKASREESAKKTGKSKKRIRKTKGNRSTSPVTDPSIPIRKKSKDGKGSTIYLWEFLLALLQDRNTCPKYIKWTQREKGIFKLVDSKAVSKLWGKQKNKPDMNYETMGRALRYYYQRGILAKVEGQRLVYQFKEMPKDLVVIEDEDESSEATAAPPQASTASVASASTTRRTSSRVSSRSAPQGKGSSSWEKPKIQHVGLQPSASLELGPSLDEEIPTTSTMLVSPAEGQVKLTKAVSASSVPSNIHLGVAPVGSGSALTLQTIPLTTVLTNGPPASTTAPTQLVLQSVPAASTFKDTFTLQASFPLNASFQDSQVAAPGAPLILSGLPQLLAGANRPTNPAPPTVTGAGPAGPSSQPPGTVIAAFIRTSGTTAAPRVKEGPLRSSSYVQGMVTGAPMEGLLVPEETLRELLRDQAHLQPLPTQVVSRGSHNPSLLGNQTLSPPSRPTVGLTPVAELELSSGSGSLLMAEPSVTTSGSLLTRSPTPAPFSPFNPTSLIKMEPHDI
# Summary of the method: as §1
# [15] = target: T9, ELK4 (Homo sapiens, UniProt P28324-2 1-405); settings: protein: recombinant; tags: N-terminal GST; dsDNA, one strand shown
# T9 sequence: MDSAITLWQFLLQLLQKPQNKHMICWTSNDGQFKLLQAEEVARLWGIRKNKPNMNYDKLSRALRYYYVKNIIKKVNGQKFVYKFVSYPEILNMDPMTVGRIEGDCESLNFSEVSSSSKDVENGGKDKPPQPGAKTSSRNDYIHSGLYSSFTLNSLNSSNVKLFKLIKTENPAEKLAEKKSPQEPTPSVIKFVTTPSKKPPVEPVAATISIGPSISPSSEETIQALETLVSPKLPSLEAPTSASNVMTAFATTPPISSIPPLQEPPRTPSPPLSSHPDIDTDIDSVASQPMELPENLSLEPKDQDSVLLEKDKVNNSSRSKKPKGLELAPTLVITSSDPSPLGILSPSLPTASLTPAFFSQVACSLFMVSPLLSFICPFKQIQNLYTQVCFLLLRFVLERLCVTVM
# Summary of the method: as §1
# [16] = target: T10, ETV2 (Homo sapiens, UniProt O00321 1-342); settings: protein: recombinant; tags: N-terminal GST; dsDNA, one strand shown
# T10 sequence: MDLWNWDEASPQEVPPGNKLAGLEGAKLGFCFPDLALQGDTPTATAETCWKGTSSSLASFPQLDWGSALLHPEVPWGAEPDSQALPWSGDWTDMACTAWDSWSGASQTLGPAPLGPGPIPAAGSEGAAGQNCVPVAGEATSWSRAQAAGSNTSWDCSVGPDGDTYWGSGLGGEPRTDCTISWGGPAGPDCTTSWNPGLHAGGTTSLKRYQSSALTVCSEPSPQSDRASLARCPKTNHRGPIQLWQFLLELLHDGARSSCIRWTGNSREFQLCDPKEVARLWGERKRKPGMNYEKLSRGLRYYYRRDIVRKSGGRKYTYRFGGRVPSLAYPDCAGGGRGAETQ
# Summary of the method: as §1
# [17] = target: T11, ELF3 (Homo sapiens, UniProt P78545 1-371); settings: protein: recombinant; tags: N-terminal GST; dsDNA, one strand shown
# T11 sequence: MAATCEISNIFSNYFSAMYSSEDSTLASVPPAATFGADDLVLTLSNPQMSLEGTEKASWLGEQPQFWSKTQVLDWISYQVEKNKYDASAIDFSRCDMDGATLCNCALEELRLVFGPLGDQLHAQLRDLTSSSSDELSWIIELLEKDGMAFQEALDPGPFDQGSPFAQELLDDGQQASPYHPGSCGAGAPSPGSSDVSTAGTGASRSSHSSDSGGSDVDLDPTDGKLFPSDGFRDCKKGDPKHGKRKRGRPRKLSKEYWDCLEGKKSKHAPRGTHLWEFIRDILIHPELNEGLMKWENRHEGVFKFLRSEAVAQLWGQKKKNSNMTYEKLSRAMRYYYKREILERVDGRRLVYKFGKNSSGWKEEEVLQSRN
# Summary of the method: as §1
# [18] = target: ETV1 (Homo sapiens, UniProt P50549 1-477); settings: protein: recombinant; tags: N-terminal GST; dsDNA, one strand shown
# Sequence of ETV1 (P50549 whole entry): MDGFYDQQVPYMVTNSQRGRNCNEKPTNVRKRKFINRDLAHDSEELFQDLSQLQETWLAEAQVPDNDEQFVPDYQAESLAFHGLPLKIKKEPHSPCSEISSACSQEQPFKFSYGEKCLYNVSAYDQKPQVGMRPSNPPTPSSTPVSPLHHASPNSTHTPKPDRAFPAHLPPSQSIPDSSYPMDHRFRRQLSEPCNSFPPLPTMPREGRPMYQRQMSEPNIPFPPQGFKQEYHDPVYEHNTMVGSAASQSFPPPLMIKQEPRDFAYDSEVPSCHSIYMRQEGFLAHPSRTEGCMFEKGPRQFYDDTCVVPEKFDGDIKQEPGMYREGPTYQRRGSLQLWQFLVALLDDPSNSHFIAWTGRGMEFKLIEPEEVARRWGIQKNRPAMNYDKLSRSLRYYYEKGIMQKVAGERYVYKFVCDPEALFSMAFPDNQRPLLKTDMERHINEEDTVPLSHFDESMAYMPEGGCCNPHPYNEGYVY
# Summary of the method: as §1
sequence,measurement,setting,value
TGGCAC,binding signal,[1],"1.19 fold enrichment (6-mer frequency, TF over GST control)"
same,binding signal,[2],"1.23 fold enrichment (6-mer frequency, TF over GST control)"
same,binding signal,[3],"1.15 fold enrichment (6-mer frequency, TF over GST control)"
same,binding signal,[4],"1.27 fold enrichment (6-mer frequency, TF over GST control)"
same,binding signal,[5],"1.09 fold enrichment (6-mer frequency, TF over GST control)"
same,binding signal,[6],"1.26 fold enrichment (6-mer frequency, TF over GST control)"
same,binding signal,[7],"1.14 fold enrichment (6-mer frequency, TF over GST control)"
same,binding signal,[8],"1.18 fold enrichment (6-mer frequency, TF over GST control)"
same,binding signal,[9],"1.17 fold enrichment (6-mer frequency, TF over GST control)"
same,binding signal,[10],"1.31 fold enrichment (6-mer frequency, TF over GST control)"
same,binding signal,[11],"1.18 fold enrichment (6-mer frequency, TF over GST control)"
same,binding signal,[12],"1.03 fold enrichment (6-mer frequency, TF over GST control)"
same,binding signal,[13],"1.24 fold enrichment (6-mer frequency, TF over GST control)"
same,binding signal,[14],"1.25 fold enrichment (6-mer frequency, TF over GST control)"
same,binding signal,[15],"1.12 fold enrichment (6-mer frequency, TF over GST control)"
same,binding signal,[16],"1.24 fold enrichment (6-mer frequency, TF over GST control)"
same,binding signal,[17],"1.18 fold enrichment (6-mer frequency, TF over GST control)"
same,binding signal,[18],"1.11 fold enrichment (6-mer frequency, TF over GST control)"
